Source: PubChem BioAssay (National Center for Advancing Translational Sciences (NCATS))
hNpr1 antagonist: antagonists of human natriuretic peptide receptor Npr1. 76,000 compounds, 1.6% hits. Potency, µM (series often up to 46.3 µM), without a hit: at the highest dose activity change, negative = inhibition, most hits filed as inhibitors. P16066. HEK293 hNpr1 GloSensor cGMP, ANP-stimulated luminescence; calls by dose curve; further: nearly all actives have a fitted effect of over 60% in size
Target sequence (P16066 whole entry, looked up): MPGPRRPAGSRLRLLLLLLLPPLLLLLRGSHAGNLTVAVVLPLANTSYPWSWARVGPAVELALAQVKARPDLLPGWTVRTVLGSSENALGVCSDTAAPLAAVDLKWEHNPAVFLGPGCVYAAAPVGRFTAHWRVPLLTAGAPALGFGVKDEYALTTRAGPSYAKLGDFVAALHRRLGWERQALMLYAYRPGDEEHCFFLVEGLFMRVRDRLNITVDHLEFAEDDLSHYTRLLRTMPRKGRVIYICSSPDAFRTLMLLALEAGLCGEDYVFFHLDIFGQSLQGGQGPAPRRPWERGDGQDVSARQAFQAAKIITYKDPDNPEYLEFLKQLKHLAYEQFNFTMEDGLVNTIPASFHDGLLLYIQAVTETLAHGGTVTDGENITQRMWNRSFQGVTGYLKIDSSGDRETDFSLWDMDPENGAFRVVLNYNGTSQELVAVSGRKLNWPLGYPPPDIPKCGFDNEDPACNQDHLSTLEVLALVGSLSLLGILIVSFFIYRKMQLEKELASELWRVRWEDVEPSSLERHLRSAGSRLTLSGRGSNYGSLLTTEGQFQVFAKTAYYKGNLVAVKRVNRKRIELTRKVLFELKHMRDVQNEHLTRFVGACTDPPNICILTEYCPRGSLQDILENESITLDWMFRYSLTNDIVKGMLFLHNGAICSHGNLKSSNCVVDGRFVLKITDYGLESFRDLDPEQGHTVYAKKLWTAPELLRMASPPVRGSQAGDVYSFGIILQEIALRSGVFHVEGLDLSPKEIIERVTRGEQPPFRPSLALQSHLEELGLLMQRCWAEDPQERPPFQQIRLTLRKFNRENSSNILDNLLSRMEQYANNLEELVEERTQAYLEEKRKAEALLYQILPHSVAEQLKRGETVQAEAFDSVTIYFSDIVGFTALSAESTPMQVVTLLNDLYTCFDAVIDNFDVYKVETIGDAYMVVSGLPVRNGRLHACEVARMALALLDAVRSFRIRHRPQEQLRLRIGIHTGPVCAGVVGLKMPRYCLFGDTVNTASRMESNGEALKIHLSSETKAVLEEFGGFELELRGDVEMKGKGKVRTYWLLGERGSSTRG
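HEK293 cells stably expressing human Npr1 and cGMP GloSensor pGS-40F, loaded 2 h with 2% GloSensor reagent, given compound 30 min at room temperature. Luminescence read before and 20 min after 0.1 nM hNppA.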
NIH3T3 tox: kills NIH 3T3 cells; NIH 3T3 viability, CellTiter-Glo ATP luminescence, 48-72 h; Potency, µM (titrated, usually from 96.7 µM), for inactives: at the top dose activity change, negative = cytotoxicity, usual class: inhibitors; 94,000 compounds, 4.3% hits; further: nearly all actives have a fitted effect of over 55% in size
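Mouse fibroblast NIH 3T3 cells, 400 per well, received compound via pintool and were incubated for 48 or 72 hr prior to CellTiter-Glo ATP luminescence measurement.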
GPT2 inh: inhibitors of human GPT2 alanine aminotransferase; Q8TD30; Recombinant GPT2, coupled pyruvate oxidase/HRP Amplex Red fluorescence; Potency, µM (doses to about 57.7 µM), inactives show top-dose activity change, negative = inhibition, most hits filed as inhibitors; 100,000 compounds, 0.25% hits; further: nearly all actives have a fitted effect of over 60% in size
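Recombinant GPT2 (10ng/uL) with 250uM a-KG and 2mM L-alanine, 30 min at room temperature, in HEPES pH 7.5 buffer. Pyruvate detected by pyruvate oxidase/HRP/Amplex Red fluorescence after 30 min in the dark; AOA (50uM) as positive control.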
HEK293 tox: cytotoxic compounds in HEK 293 cells | HEK 293 viability, ATP luminescence (CellTiter-Glo), 48-72 h | Potency, µM (doses to about 115 µM), without a hit: top-dose activity change, negative = cytotoxicity, hits mostly inhibitors | 94,000 compounds, 6.6% hits; further: nearly all actives have a fitted effect of over 60% in size
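qHTS cytotoxicity; HEK 293, 250 cells/well; compound pinned; 48 or 72 hr, 37 degree Celsius, 5% CO2, 95% humidity; CellTiter-Glo, 10 min RT; luminescence (ATP).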
FLuc inh: Photinus pyralis luciferase inhibition. purified P. pyralis luciferase, luminescence, biochemical. 76,000 compounds, 2.5% hits. AID 1347043. P08659. Potency, µM (top dose mostly 115 µM), usual class: inhibitors; further: nearly all actives have a fitted effect of over 65% in size
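FLuc 10nM, D-luciferin 10uM, ATP 10uM, Mg acetate 10mM, Tris acetate pH 7.5, Tween/BSA; cpd qHTS; enzyme added last; CCD luminescence.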
Starred values were filed as active, the others as inactive; i = inactive; ? = inconclusive; . = no result given; [ ] = dose if it differs, or a comment. An excerpt weighted towards active compounds, which were near 10% of everything screened. Unless noted, the call rests on the fitted dose curve; in most records, active means well fitted curve in the direction sought with a large enough effect; inconclusive means small, poorly fitted or top-dose-only effect, or another doubt; inactive means no such curve, though single readings can be large; an effect the other way counts as inactive or inconclusive. On the % scale 0 is the no-effect control and ±100 the full control effect; potency means the concentration at half of the fitted maximal effect.

SMILES	hNpr1 antagonist	NIH3T3 tox	GPT2 inh	HEK293 tox	FLuc inh
CCN1C[C@H]2COc3ccccc3[C@H]2N(C(=O)c2ccc(F)cc2)CCC1=O	.	?	.	-4%	.
Cc1ccccc1-c1ncc2c(n1)OCCN(c1ccccc1)C2=O	3%[70.6 µM]	-34%[138 µM]	-4%[88.5 µM]	?	20µM*
CC(C)CNc1ccc2c(n1)C(C)(C(=O)NCc1ccco1)CN(Cc1ccccc1)C2 (centres undefined)	-17%[70.6 µM]	40µM*	2%[88.5 µM]	50µM*	i
COc1ccccc1-n1c(=O)c(C(=O)NCC2CC2)nc2cccnc21	.	-22%	?	-1%	.
COc1ccc(-c2ccc3c(c2)C(=O)N2CC[C@H](NS(=O)(=O)c4cccs4)[C@H]2C(=O)N3)cc1	?	?	1%	22µM*	?
CC(C(=O)N1Cc2c(C(=O)NC3CC3)nn(C)c2C1)c1ccccc1 (centres undefined)	.	i	i	i	.
Cc1ccccc1Cn1cc(-c2ccncc2)cc1C(=O)N(C)Cc1ccco1	-30%	?	i	?	i
O=C1NC2(CCN(S(=O)(=O)c3cccs3)CC2)Oc2ccccc21	-29%	?	i	?	i
Cc1ccc(Nc2ccnc(N3CCC(C(=O)N4CCN(c5ncccn5)CC4)CC3)n2)cc1	.	35µM*	i	18µM*	.
COc1ccccc1-c1cccc(CN2CCC(N[S+](=O)([O-])CCC(F)(F)F)CC2)c1	.	?	-5%	?	.
COCCN(C)C(=O)c1ccc2c(c1)NC(C)(COc1cccnc1)CO2 (centres undefined)	?	?	-4%[88.5 µM]	?	i
CN(c1ccccc1)c1cc(=O)c2ccnc(-c3ccnn3C)c2o1	8%[70.6 µM]	35µM*	i	?	i
COCCN1C(=O)c2ccccc2C(C(=O)Nc2nc3ccccc3[nH]2)C12CCCC2 (centres undefined)	5%	-4%	i	5%	i
Cc1ccc(-c2cccc(CN3CCCC3C(=O)NCc3ccccc3Cl)c2)cc1Cl (centres undefined)	.	?	.	45µM*	.
CN(Cc1cccc(N2CCN(C(=O)OC(C)(C)C)CC2)c1F)[S+](C)(=O)[O-]	.	?	.	79µM*	.
COc1ccccc1-c1cc2c(nc1-c1ccccc1)nc(C(=O)NCCN(C)C)n2C	?	35µM*	-9%[88.5 µM]	?	i
O=C(C1CCCN(C2CCN(c3nnnn3-c3ccccc3)CC2)C1)N1CCCC1 (centres undefined)	7%	1%	-1%	i	i
COC(=O)CNC(=O)c1nc(-c2ccc(Cl)cc2)c2ccccn12	17%[70.6 µM]	?	i	-19%[172 µM]	?
Cc1ccc(-c2cn3cc(C(=O)NCC(C)C)nc3s2)cc1	.	-40%[138 µM]	?	?	.
Cc1ccc(NC(=O)Nc2ccccc2)c(=O)n1CC(=O)NC1CCCCC1	0%	-10%	i	-9%	i
CC1=C[C@@H](CN2CCC(C(N)=O)CC2)[C@H](C(C)C)C[C@H]1Cc1nnc(-c2ccc(C)cc2)o1	9%	32µM*	1%	35µM*	i
Cc1ncsc1C(=O)N1CCCC(CCc2ccc(F)cc2F)C1 (centres undefined)	-22%	?	?	89µM*	i
CCOc1ccc(CC(=O)Nc2ccc(-c3nnc4n3CCCC4)cc2)cc1	-1%	-27%	i	-4%	i
COc1ccc(-c2cc(C(=O)NCc3c(C)cc(C)[nH]c3=O)c3c(c2)N(C)CCO3)cc1	-18%[70.6 µM]	?	i	-23%[172 µM]	i
Cc1ccccc1N(C)C1CN(Cc2ccc(C#N)cc2)C1	0%[70.6 µM]	?	-3%[88.5 µM]	?	i
SMILES	hNpr1 antagonist	NIH3T3 tox	GPT2 inh	HEK293 tox	FLuc inh
C[C@@H](NC(=O)C1CC1)c1c(-c2ccc(F)cc2)noc1C(=O)O	1%[70.6 µM]	-12%[138 µM]	-10%[88.5 µM]	-12%[172 µM]	i
COc1ccc(C2Cn3nnc(C(=O)NC4CCCCCC4)c3CO2)cc1 (centres undefined)	?	?	1%	?	i
O=C(Cc1cccc(F)c1)N1CCOCC12CCN(Cc1ccccc1)CC2	-1%[70.6 µM]	100µM*	-12%[88.5 µM]	?	i
CCOc1ccccc1CN1CCCC2(Cc3ccccc3CNC2=O)C1 (centres undefined)	.	-29%	-17%	?	.
C=CCO[C@@H]1CCN2C(=O)c3cc(-c4cccc(C(F)(F)F)c4)ccc3NC(=O)[C@H]12	-1%[70.6 µM]	?	-8%[88.5 µM]	71µM*	i
O=C(c1ccc(F)cc1Cl)N1CCC(n2cc(-c3nc(-c4ccccc4)no3)nn2)CC1	18µM*	?	i	?	?
CO[C@H]1CN(C(C)C)[C@H]1C1CCN(C(=O)C2CC=CC2)CC1	.	-22%	i	-23%	.
CCc1noc(-c2nc(-c3ccc(F)c(F)c3)no2)n1	-14%	i	-4%	4%	?
Clc1ccc(Oc2cccc(CN3CCN(C4CCNC4)CC3)c2)cc1 (centres undefined)	3%	28µM*	-6%[11.5 µM]	28µM*	i
C[S+](=O)([O-])c1cccc(NC(=O)Cc2c[nH]c3ncc(-c4cccnc4)cc23)c1	9%[70.6 µM]	35µM*	-9%[88.5 µM]	?	i
C=CCS(=O)(=O)N1CCCC(CCc2cccc(OC)c2)C1 (centres undefined)	-1%	-29%	?	?	i
O=C(C1CCCCC1)N1CC[C@H](c2nc3ccc(C(F)(F)F)cc3[nH]2)C1	0%[70.6 µM]	?	-3%[88.5 µM]	?	i
Cc1ccc2[nH]c(CN3CCC(c4cccc(C#N)c4)CC3)cc(=O)c2c1	?	?	2%	?	i
Cc1cccc(NC(=O)N2CCc3nc(-c4ccccc4)[nH]c3C2)c1	.	?	-2%	?	.
CCOC(=O)C1=C(C)N=C2SC=C(CC(=O)Nc3ccc(OC)cc3)N2C1c1ccccc1F (centres undefined)	-26%	?	?	?	i
O=C(NCc1cccc(F)c1)C1CCN(c2nccc(Nc3ccccc3Cl)n2)CC1	.	?	i	45µM*	.
COc1cccc(-c2cc3c(=O)n(CCNC(=O)COc4ccccc4)ccn3n2)c1	-23%	-20%	-1%	-23%	25µM*
O=C(NCc1ccc2c(c1)OCO2)c1nc(-c2ccc(Cl)cc2Cl)c2ccccn12	4%	?	i	32µM*	i
